Source: PubChem BioAssay (National Center for Advancing Translational Sciences (NCATS))
HepG2 tox: HepG2 cytotoxicity, counter-screen for TGF-b inhibitors; AID 588856; HepG2 CAGA-GFP viability, ATP luminescence, 18 h; Potency, µM (titrated, usually from 46.1 µM), hits mostly cytotoxic; 410,000 compounds, 0.76% hits
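CellTiter-Glo luminescence gave cytotoxicity after 18 hours at 37 degrees C. The cells were HepG2 CAGA-GFP in 1% FBS DMEM, stimulated with 500 pg/mL TGF-beta after compound addition. %Activity was normalised to no-cell wells (complete cell-killing) and DMSO (no toxicity), and curves were fitted and classified.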
Apoferritin bind: candidate novel general anesthetic via apoferritin binding; P02791; apoferritin/1-aminoanthracene competitive binding, fluorescence; Potency, µM (titrated, usually from 77.5 µM), most hits filed as inhibitors; 350,000 compounds, 0.074% hits; further: nearly all actives have a fitted effect of over 20% in size
Target sequence (P02791 2-175 limits assumed): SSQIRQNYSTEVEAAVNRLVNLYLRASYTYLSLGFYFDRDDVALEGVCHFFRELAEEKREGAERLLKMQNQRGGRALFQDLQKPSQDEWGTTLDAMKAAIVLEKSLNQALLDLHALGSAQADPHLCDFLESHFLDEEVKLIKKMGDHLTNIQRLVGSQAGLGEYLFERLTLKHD
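In PBS, apoferritin at 10 uM is loaded with 1-AMA from a 50% saturated solution. After 10 min of compound exposure at ambient temperature, reduced 535 nm fluorescence indicates probe displacement.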
ATXN2 expr inh: ATXN2 expression inhibition | HEK-293 ATXN2-luciferase reporter, luminescence, 24 h | Potency, µM (highest dose often 57 µM), most hits filed as inhibitors | 360,000 compounds, 0.72% hits | AID 1745845; further: nearly all actives have a fitted effect of over 55% in size
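ATXN2-luciferase reporter cells (luciferase flanked by upstream and downstream ATXN2 gene portions) were treated 24 h at 37 °C with compounds at up to 57 uM. SteadyGlo luminescence gave expression; GF-AFC fluorescence gave viability.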
TGFb SMAD3 inh: blocks TGF-b signaling. 410,000 compounds, 1.2% hits. HepG2 CAGA-GFP TGF-b/SMAD3 reporter, GFP fluorescence, 18 h; TGF-beta stimulated, 500 pg/mL final. Potency, µM (top dose mostly 46.1 µM), most hits filed as inhibitors. AID 588855; further: nearly all actives have a fitted effect of over 65% in size
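Inhibition of TGF-beta-driven CAGA-GFP reporter expression in HEPG2 cells is measured by cellular GFP fluorescence after 18 h stimulation with 500 pg/mL recombinant TGF-beta in 1% FBS medium at 37 degrees C.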
S2 tox: viability counter-screen for ATXN expression inhibitors; S2 cells (HEK-293 line with an ATXN2-luciferase reporter) viability, CellTiter-Fluor protease fluorescence, 24 h; Potency, µM (highest dose often 56.7 µM), most hits filed as cytotoxic; 400,000 compounds, 0.49% hits; AID 651635; further: nearly all actives have a fitted effect of over 40% in size
Hits are given with their value; n = inactive; u = inconclusive; x = no result given; [ ] = another dose, or the depositor's remark. Sampled rows, rich in hits. Any-hit rate of the full collection: about 2.4%. The call rests on the fitted dose curve; in most records, active means well fitted curve in the direction sought with a large enough effect; inconclusive means small, poorly fitted or top-dose-only effect, or another doubt; inactive means no such curve, though single readings can be large; an effect the other way counts as inactive or inconclusive.

SMILES	HepG2 tox	Apoferritin bind	ATXN2 expr inh	TGFb SMAD3 inh	S2 tox
COc1cccc(O)c1CN1CCC(C(=O)Nc2ccc(-c3cccc(C)c3)cc2)CC1	12.6µM	u	u	u	n
CCOc1ccc(OCc2cccc(C(=O)N/N=C/c3cccnc3)c2)cc1	n	n	2.1µM	n	n
COc1ccc2c(Sc3ccc(Cl)cc3)c(C(=O)NCCCN3CCCCC3)[nH]c2c1	16µM	n	25µM	u	x
COc1ccc(OCC(=O)c2c[nH]c3ccccc23)cc1	n	n	n	n	n
c1ccc(Nc2cccc(Nc3ccccc3)n2)cc1	n	u	n	n	n
COc1cccc(C(NC(C)=O)c2nc(-c3cccc(C(=O)O)c3)cs2)c1 (stereo not given)	n	x	n	n	n
COC(=O)c1ccc(-c2ccc(C3C4C=CCC(C)C4C(=O)N3Cc3ccccc3)c(F)c2)cc1 (stereo not given)	n	n	x	n	x
COc1ccc(-c2cc(C(=O)NCC(C)C)no2)cc1	n	n	n	n	n
Cc1[nH]c2ccccc2c1C(c1c[nH]c2ccccc12)c1c(C)[nH]c2ccccc12	n	x	x	15.8µM	x
Cc1ccc2[nH]c3ccccc3c(=O)c2c1	n	n	n	n	x
COc1cc(NCCCCCCN)c2ncccc2c1OC	n	x	15.8µM	n	u
O=[N+]([O-])c1ccc(N=Nc2c(Cl)cc(O)cc2Cl)cc1	3.2µM	u	x	1.1µM	u
Cc1cc(C(=O)Nc2cccc(-c3nc(CNC(=O)c4sc(C)nc4C)c(C)o3)c2)c(C)o1	x	x	x	x	n
CCC/C=C/c1ccc(CN2C(CC(C)C)C(=O)N(Cc3cn(CCC4OCCO4)nn3)CCS2(=O)=O)cc1 (stereo not given)	n	x	u	u	x
Cc1[nH]c2ccccc2c1/C=C/c1ccnc2ccccc12	n	x	x	13µM	x
Cc1ccc(NC(=O)c2ccccc2)s1	n	n	n	n	n
O=C(CN1CCOCC1)Nc1nc(-c2ccccc2)cs1	n	n	n	n	n
Cc1cc(Br)cc2c1N(Cc1ccccc1OC(C)C)C(=O)C2=O	10µM	u	x	x	x
CCCn1ccc2c(OCC(=O)Nc3ccccc3C(=O)OCC)cccc2c1=O	n	n	n	n	n
CN1CCN(C2=C(Cl)C(=O)c3ccccc3C2=O)CC1	10µM	x	24µM	u	x
CCOc1ccc(CN2CCOc3ccc(C(O)c4cccnc4)cc3C2)cc1 (stereo not given)	x	x	x	x	n
COc1cc(/C=C2/C(=O)c3cccc([N+](=O)[O-])c3C2=O)c(Br)cc1O	n	u	22µM	u	x
CC(=O)c1ccc(S(=O)(=O)NCCC(=O)OCC(=O)N(Cc2ccccc2)C(C)(C)C)cc1	n	x	n	u	n
CCOC(=O)CCC(=O)Nc1ccc(S(=O)(=O)N2CCc3ccccc32)cc1	n	n	n	n	n
CC1(C)OC2=C(C(=O)c3ccccc3C2=O)[C@H](NCc2ccccc2)[C@H]1O	x	x	3.4µM	x	x
SMILES	HepG2 tox	Apoferritin bind	ATXN2 expr inh	TGFb SMAD3 inh	S2 tox
CC[C@]1(c2ccccc2)NC(=O)NC1=O	x	n	x	x	x
COc1ccc(CCNC(=O)C(=O)NCC(c2ccco2)S(=O)(=O)c2cccs2)cc1 (stereo not given)	n	n	x	n	x
O=C(CCCn1c2ccccc2c(=O)c2ccccc21)Nc1cccc(Cl)c1	n	n	u	12.6µM	x
O=C(Nc1ccc(N2CCCCC2)cc1)c1ccccn1	n	u	1.8µM	n	n
O=C(NNC1=C(C(=O)C(F)(F)F)CCC1)c1ccc(Br)cc1	10µM	u	u	16µM	u
Oc1cc(O)cc(C=Cc2ccc(O)c(O)c2)c1	x	x	n	x	x
Cc1ccc(CNC(=O)c2c(Nc3ccccc3C)sc(C(=O)c3ccc(F)cc3)c2N)cc1	16µM	n	u	18µM	u
COc1cc(Br)cc(/C=N/NC(=O)Cc2ccccc2)c1O	n	x	u	10µM	x
Nc1nc(=O)n([C@H]2CSC(CO)O2)cc1F (stereo not given in full)	x	x	n	x	x
CC(C)CCNC1=NCCCCC1	11µM	n	n	u	n
CCCOc1cccc(C2c3c(oc4ccc(F)cc4c3=O)C(=O)N2Cc2ccc3c(c2)OCO3)c1 (stereo not given)	n	n	n	n	n
COc1cc2c(cc1OC)C(C)N(C(=O)c1cc3c(s1)-c1c(C)cccc1OC3)CC2 (stereo not given)	n	n	u	u	u
COc1ccc(C2CC(c3ccccc3)=NN2c2ccc(C(N)=O)cc2)cc1 (stereo not given)	n	n	n	16µM	x
Cc1occc1C(=O)N/N=C/c1ccc(-c2ccccc2)cc1	11.2µM	n	n	n	n
Cc1ccc(C(c2c(NC(=O)c3ccco3)sc(C)c2C)N2CCOCC2)cc1 (stereo not given)	n	x	x	n	n
CCOc1ccc(NC(=O)C(C)Sc2nc3ncccc3o2)cc1 (stereo not given)	n	n	n	n	n
COc1ccc(-c2onc(C)c2-c2cnn(-c3ccccc3)c2)c(O)c1C	n	n	n	n	n
Cc1nc2c(OCCC3CCCCC3)cccn2c1N(C)C(=O)CCC1CCCC1	18µM	x	u	16µM	u
CCSc1nc2c(c(=O)[nH]c(=O)n2C)n1C/C=C(/C)Cl	7.1µM	n	n	n	n
COc1ccc(C2CC(c3cccc(F)c3)=NN2c2ccc(S(N)(=O)=O)cc2)cc1 (stereo not given)	n	x	u	11µM	x
CC[C@@H](C(=O)[C@@H](C)[C@@H](O)[C@H](C)CCc1ccc(C)c(O)c1C(=O)O)C1O[C@](CC)(C2CC[C@](O)(CC)[C@H](C)O2)C[C@@H]1C (stereo not given in full)	x	n	x	x	x
CN(C)c1ccc(Sc2ccc3nc(N)nc(N)c3c2)cc1	0.32µM	x	x	u	u
CC(=O)Nc1ccc2cc3ccc(NC(C)=O)cc3nc2c1	13µM	n	n	n	x
COc1cc(OC)cc(-c2nnc3n2N=C(c2ccc(OC)cc2OC)CS3)c1	x	n	x	x	x
Cc1ccc(C(=O)Nc2ccc(Br)cc2)cc1S(=O)(=O)NCc1ccccc1	n	n	u	16µM	u
